Experimental data as given in paper PMC5700166.

These sequences were tested against T1, GST-Co-NF-kB (Capsaspora owczarzaki, UniProt F1ARL5 200-546) (assay: protein-binding microarray (PBM); PBM: ~300 nM protein, 6 mM HEPES pH 7.8, 80 mM KCl, 0.5 mM EDTA, 0.5 mM EGTA, 6% glycerol, 35 ng/ul poly-dIdC, 1% milk, 1 h, room temperature; Ap Aiptasia and Nv Nematostella (sea anemones) / Co Capsaspora / Aq Amphimedon (sponge) / Dm Drosophila / Hu human; RHD is the Rel homology domain; high values mean tight binding). Settings: dsDNA, one strand shown.
T1 sequence: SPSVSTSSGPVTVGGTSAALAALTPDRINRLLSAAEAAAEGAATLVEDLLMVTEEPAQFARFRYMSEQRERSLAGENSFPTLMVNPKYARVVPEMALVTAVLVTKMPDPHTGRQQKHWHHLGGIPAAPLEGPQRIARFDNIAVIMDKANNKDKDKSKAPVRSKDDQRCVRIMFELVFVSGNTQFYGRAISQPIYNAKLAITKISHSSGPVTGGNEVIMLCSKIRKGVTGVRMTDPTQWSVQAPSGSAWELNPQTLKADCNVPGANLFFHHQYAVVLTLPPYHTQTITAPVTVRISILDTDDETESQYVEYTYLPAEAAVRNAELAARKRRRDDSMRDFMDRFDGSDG

Row | Sequence | binding signal [z-score]
1 | CCGATTAACATCACCCAAAGTTTTGATGTTAATCGGGTCTTGATTCGCTTGACGCTGCTG | 1.24
2 | CCGATTAACATCAGGTCACCCCATGATGTTAATCGGGTCTTGATTCGCTTGACGCTGCTG | 2.51
3 | CCGATTAACATCAGGGTATAACGTGATGTTAATCGGGTCTTGATTCGCTTGACGCTGCTG | 1.1
4 | CCGATTAACATCACCCACGAGGGTGATGTTAATCGGGTCTTGATTCGCTTGACGCTGCTG | 1.35
5 | CCGATTAACATCATACCTCCCGTTGATGTTAATCGGGTCTTGATTCGCTTGACGCTGCTG | 1.01
6 | CCGATTAACATCAGCCATATTTGTGATGTTAATCGGGTCTTGATTCGCTTGACGCTGCTG | 1.13
7 | CCGATTAACATCAAGGGTGGAAATGATGTTAATCGGGTCTTGATTCGCTTGACGCTGCTG | 1.66
8 | CCGATTAACATCACAAATTTTCCTGATGTTAATCGGGTCTTGATTCGCTTGACGCTGCTG | 1.2
9 | CCGATTAACATCAACGTGATTTGTGATGTTAATCGGGTCTTGATTCGCTTGACGCTGCTG | 1.11
10 | CCGATTAACATCAGGGAGCGGTTTGATGTTAATCGGGTCTTGATTCGCTTGACGCTGCTG | 1.07
11 | CCGATTAACATCAGATACCAGGGTGATGTTAATCGGGTCTTGATTCGCTTGACGCTGCTG | 1.09
12 | CCGATTAACATCACCCACGACGATGATGTTAATCGGGTCTTGATTCGCTTGACGCTGCTG | 1.01
13 | CCGATTAACATCAATTTTTGCCCTGATGTTAATCGGGTCTTGATTCGCTTGACGCTGCTG | 1.72
14 | CCGATTAACATCAGGAAAAAAACTGATGTTAATCGGGTCTTGATTCGCTTGACGCTGCTG | 1.06
15 | CCGATTAACATCACAATAACGGGTGATGTTAATCGGGTCTTGATTCGCTTGACGCTGCTG | 1.26
16 | CCGATTAACATCACCCGCTTTATTGATGTTAATCGGGTCTTGATTCGCTTGACGCTGCTG | 1.23
17 | CCGATTAACATCAATGTCGGTGGTGATGTTAATCGGGTCTTGATTCGCTTGACGCTGCTG | 1.2
18 | CCGATTAACATCAGGGCAAAAAATGATGTTAATCGGGTCTTGATTCGCTTGACGCTGCTG | 1.84
19 | CCGATTAACATCACCCATTTCCGTGATGTTAATCGGGTCTTGATTCGCTTGACGCTGCTG | 1.41
20 | CCGATTAACATCAGGGTGTAGTTTGATGTTAATCGGGTCTTGATTCGCTTGACGCTGCTG | 1.14
21 | CCGATTAACATCATGTCGGGTGATGATGTTAATCGGGTCTTGATTCGCTTGACGCTGCTG | 1.26
22 | CCGATTAACATCAGTAGGTGAAGTGATGTTAATCGGGTCTTGATTCGCTTGACGCTGCTG | 1.02
23 | CCGATTAACATCACACCCGCAACTGATGTTAATCGGGTCTTGATTCGCTTGACGCTGCTG | 1.54

These sequences were tested against T2, GST-Dm-Relish (Drosophila melanogaster, UniProt Q94527 99-473) in the same assay as above. Settings: dsDNA, one strand shown.
T2 sequence: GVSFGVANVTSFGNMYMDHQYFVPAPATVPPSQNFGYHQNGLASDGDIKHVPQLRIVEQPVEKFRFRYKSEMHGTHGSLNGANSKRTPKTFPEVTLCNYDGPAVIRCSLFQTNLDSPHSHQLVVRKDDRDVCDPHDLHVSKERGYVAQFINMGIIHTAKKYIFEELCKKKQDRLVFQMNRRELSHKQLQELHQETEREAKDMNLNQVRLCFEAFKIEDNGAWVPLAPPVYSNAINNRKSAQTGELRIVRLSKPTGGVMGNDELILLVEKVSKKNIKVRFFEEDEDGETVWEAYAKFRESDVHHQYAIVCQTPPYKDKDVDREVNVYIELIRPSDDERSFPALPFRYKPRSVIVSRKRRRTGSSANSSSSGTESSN

Row | Sequence | binding signal [z-score]
24 | CCGATTAACATCATGTGGTTCTCTGATGTTAATCGGGTCTTGATTCGCTTGACGCTGCTG | 1.1
25 | CCGATTAACATCACCGAATTTGGTGATGTTAATCGGGTCTTGATTCGCTTGACGCTGCTG | 1.44
26 | CCGATTAACATCAGTAGTTTCCATGATGTTAATCGGGTCTTGATTCGCTTGACGCTGCTG | 1.79
27 | CCGATTAACATCACCCACGAGGGTGATGTTAATCGGGTCTTGATTCGCTTGACGCTGCTG | 1.29
28 | CCGATTAACATCAGGAAACTACATGATGTTAATCGGGTCTTGATTCGCTTGACGCTGCTG | 5.23
29 | CCGATTAACATCAGGAATTACACTGATGTTAATCGGGTCTTGATTCGCTTGACGCTGCTG | 3.55
30 | CCGATTAACATCACAAATTTTCCTGATGTTAATCGGGTCTTGATTCGCTTGACGCTGCTG | 2.01
31 | CCGATTAACATCAAGTACAACGGTGATGTTAATCGGGTCTTGATTCGCTTGACGCTGCTG | 1.44
32 | CCGATTAACATCAGGAAATAACATGATGTTAATCGGGTCTTGATTCGCTTGACGCTGCTG | 2.04
33 | CCGATTAACATCAGGAATTTATATGATGTTAATCGGGTCTTGATTCGCTTGACGCTGCTG | 1
34 | CCGATTAACATCACCCACGACGATGATGTTAATCGGGTCTTGATTCGCTTGACGCTGCTG | 1.04
35 | CCGATTAACATCAGTACATTCCATGATGTTAATCGGGTCTTGATTCGCTTGACGCTGCTG | 2.01
36 | CCGATTAACATCAGGAAAAAAACTGATGTTAATCGGGTCTTGATTCGCTTGACGCTGCTG | 1.23
37 | CCGATTAACATCACAATAACGGGTGATGTTAATCGGGTCTTGATTCGCTTGACGCTGCTG | 1.63
38 | CCGATTAACATCACAAGAATTCCTGATGTTAATCGGGTCTTGATTCGCTTGACGCTGCTG | 1.19
39 | CCGATTAACATCAATAAATGTACTGATGTTAATCGGGTCTTGATTCGCTTGACGCTGCTG | 1.14
40 | CCGATTAACATCAGGAAAATCACTGATGTTAATCGGGTCTTGATTCGCTTGACGCTGCTG | 3.47
41 | CCGATTAACATCAGGAAAAATACTGATGTTAATCGGGTCTTGATTCGCTTGACGCTGCTG | 1.36
42 | CCGATTAACATCACCCATTTCCGTGATGTTAATCGGGTCTTGATTCGCTTGACGCTGCTG | 1.34
43 | CCGATTAACATCAGGGTGTAGTTTGATGTTAATCGGGTCTTGATTCGCTTGACGCTGCTG | 1.07
44 | CCGATTAACATCACCATTATAGGTGATGTTAATCGGGTCTTGATTCGCTTGACGCTGCTG | 1.48
45 | CCGATTAACATCAAAATTCCAGGTGATGTTAATCGGGTCTTGATTCGCTTGACGCTGCTG | 1.13
46 | CCGATTAACATCAGTGAATTCCATGATGTTAATCGGGTCTTGATTCGCTTGACGCTGCTG | 2.81
47 | CCGATTAACATCACCTCTCGCGCTGATGTTAATCGGGTCTTGATTCGCTTGACGCTGCTG | 1.25
